Records with an inconclusive call do not appear. Where a call stands in place of a potency, no number is given. Activity calls are given as the source filed them. Unless noted, calls come from the whole dose curve; as a rule, active = well fitted inhibition curve with a large enough effect; inconclusive = small, poorly fitted or top-dose-only effect; inactive = no such curve, though single readings can be large or run the other way.

The first test in a line: High-throughput drug toxicity screening in the BPDCN cell line Cal-1 (AID 1224825; call rule not given here). As to conditions: Cal-1 BPDCN cell viability, qHTS; at 45.8 µM (top of the series) unless noted. The procedure, abridged:
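Cal-1 cells, 500 per well in phenol-red-free RPMI with 10% FBS, exposed to compounds for 48 hours at 37C, 5% CO2. Viability read by CellTiter-Glo luminescence; percent activity normalized to DMSO (100%) and 9.2 uM bortezomib final (0%).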
Background: In qHTS, concentration-response curves come from the screen itself.
With `CCCCc1nc2cc(C=CC(=O)NO)ccc2n1CCN(CC)CC`, the viability (% of control) was 7.58%.

For the compound `COc1cc(=C2C=c3ccccc3=N2)[nH]c1=Cc1[nH]c(C)cc1C`, the viability (% of control) worked out at 3.02%.

On to `O=C(NCCS(=O)(=O)c1ccc(C(F)(F)F)cn1)c1ccc(Cl)cc1`, for which the viability (% of control) amounted to 123%.

In the case of `c1ccc2c(CCNc3ccc(Nc4ccncc4)cc3)c[nH]c2c1`, the viability (% of control) was 3.61%.

As to `Cc1cc(Nc2cc(N3CCN(C)CC3)nc(C=Cc3ccccc3)n2)n[nH]1`, the viability (% of control) was 3.23% [at 92.2 µM].

A short description of the next test: qHTS assay for measurement of the activity of small molecule inhibitors on Zika virus induced Caspase-3 activity in human iPSC derived neural progenitor cells (hNPCs) (AID 1224857). Note: nearly all actives have a fitted effect of over 65% in size. As to conditions: hNPCs ZIKV-induced caspase-3/7, Caspase-Glo luminescence, 6 h; series mostly up to 45.7 µM. In outline:
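Pretreat hNPCs with compound 1 h; infect ZIKV 2 FFU/cell; 6 h 37 C, 5% CO2; Caspase-Glo 3/7, 30 min RT; luminescence; normalize to no-virus and virus-only wells.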
Turning to `O=C(NCCCNc1nc(Nc2cccc(NC(=O)N3CCCC3)c2)ncc1I)c1cccs1`, the Potency result was “inactive”.

Take `CCOc1ccccc1OCCNC(C)Cc1ccc(OC)c(S(N)(=O)=O)c1` (stereo not given): the Potency entry is “inactive”.

Take `NC(=O)c1c(OCc2c(F)cc(Br)cc2F)nsc1NC(=O)NCCCCN1CCCC1`: the Potency result was “inactive”.

As for `CCCCc1nc2cc(C=CC(=O)NO)ccc2n1CCN(CC)CC`, the Potency result was “inactive”.

Turning to `CC(C)(O)c1cc2nc(-c3cnc(N)nc3)nc(N3CCOCC3)c2s1`, the Potency result is “inactive”.

As to `COc1cc(=C2C=c3ccccc3=N2)[nH]c1=Cc1[nH]c(C)cc1C`, the Potency entry was “inactive”.

As to `O=C(NC1CCNCC1)c1[nH]ncc1NC(=O)c1c(Cl)cccc1Cl`, the Potency entry is “inactive”.

`CCOc1cc2ncc(C#N)c(Nc3ccc(F)c(Cl)c3)c2cc1NC(=O)C=CCN(C)C`: the Potency entry was “inactive”.

In the case of `COc1ccc(C(=O)CC2(O)C(=O)Nc3c(Cl)ccc(Cl)c32)cc1` (stereo not given), the Potency entry was “inactive”.

`COc1ccc(CC2c3cc(OC)c(OC)cc3CC[N+]2(C)CCC(=O)OCCCCCOC(=O)CC[N+]2(C)CCc3cc(OC)c(OC)cc3C2Cc2ccc(OC)c(OC)c2)cc1OC` (stereo not given): the activity change, negative = inhibition was 18.4% [at 9.06 µM] (inactive).

On to `CC(C)(O)CCc1ccc(OCc2cc(-c3cccc(OC(F)F)c3)c3ncccc3c2)cc1`, for which the Potency result is “inactive”.

On to `COc1cc(OC2CCN(C)CC2)ccc1Nc1ncc2c(n1)n(C1CCCC1)c(=O)n2C`, for which the Potency entry was “inactive”.

For `O=C(NCCS(=O)(=O)c1ccc(C(F)(F)F)cn1)c1ccc(Cl)cc1`, the Potency result was “inactive”.

On to `CC[C@@]1(O)C(=O)OCc2c1cc1n(c2=O)Cc2cc3cc(O)ccc3nc2-1`, for which the Potency result was “inactive”.

As to `COc1cccc(Nc2c(C(N)=O)cnc3c(C)cc(S(=O)(=O)c4cccc(C(=O)N(C)C)c4)cc23)c1`, the Potency result was “inactive”.

Consider `CC(C)c1cc(-c2n[nH]c(=O)n2-c2ccc3c(ccn3C)c2)c(O)cc1O`, for which the Potency result was “inactive”.

Take `Cc1cc(CN2CCN(c3c(Br)cnc4nc(-c5ccc(N6CCN(C)CC6)cc5)[nH]c34)CC2)no1`: the Potency result was “inactive”.

On to `c1ccc2c(CCNc3ccc(Nc4ccncc4)cc3)c[nH]c2c1`, for which the Potency result is “inactive”.

Regarding `CN1CCN(Cc2ccc(NC(=O)Nc3ccc(Oc4cc(NC(=O)C5CC5)ncn4)cc3)cc2C(F)(F)F)CC1`, the Potency entry is “inactive”.

Consider `CCN(CC)CCCCNc1ncc2cc(-c3cc(OC)cc(OC)c3)c(NC(=O)NC(C)(C)C)nc2n1`, for which the Potency result was “inactive”.

On to `C[C@@H]1COC(Nc2ccc3ncnc(Nc4ccc(OCc5nccs5)c(Cl)c4)c3c2)=N1`, for which the Potency result is “inactive”.

Regarding `CC(=O)Nc1sc2c(c1-c1nc3ccccc3s1)CNC2`, the Potency entry was “inactive”.

Turning to `C=CCn1c(=O)c2cnc(Nc3ccc(N4CCN(C)CC4)cc3)nc2n1-c1cccc(C(C)(C)O)n1`, the Potency entry was “inactive”.

On to `CC[C@H]1CN2CCc3cc(OC)c(OC)cc3[C@H]2C[C@@H]1C[C@@H]1NCCc2cc(OC)c(OC)cc21`, for which the Potency entry is “inactive”.

As for `C1=CCOCc2cc(ccc2OCCN2CCCC2)Nc2nccc(n2)-c2cccc(c2)OCC1`, the Potency entry was “inactive”.

Turning to `Clc1cccc(-c2nnnn2Cc2cccnc2)c1Cl`, the Potency entry is “inactive”.

As for `Cc1ccc(C(N)=O)cc1Nc1nccc(-c2cn(C(C)C)c3cnccc23)n1`, the Potency entry is “inactive”.

For the compound `C1Cc2[nH]nc(-c3nn[nH]n3)c2C1`, the Potency entry is “inactive”.

As for `Cc1cc(Nc2cc(N3CCN(C)CC3)nc(C=Cc3ccccc3)n2)n[nH]1`, the Potency entry was “inactive”.

Regarding `CC(=O)Nc1nc(C)c(-c2ccc(Cl)c(S(=O)(=O)NCCO)c2)s1`, the Potency result was “inactive”.

As for `O=C(C=Cc1cccnc1)NCCCCC1CCN(C(=O)c2ccccc2)CC1`, the Potency entry was “inactive”.

In the case of `O=C(Nc1cn[nH]c1-c1nc2ccc(CN3CCOCC3)cc2[nH]1)NC1CC1`, the Potency entry was “inactive”.

Take `Cc1nc2ccc(CN(C)c3ccc(C(=O)N[C@@H](CCC(=O)O)C(=O)O)s3)cc2c(=O)[nH]1`: the Potency entry is “inactive”.

Turning to `O=C(Nc1ncc(-c2cc(C(F)F)nn2-c2c(Cl)cccc2Cl)s1)C1CC1`, the Potency result was “inactive”.

In the case of `Cc1ccc2nc(NC(=O)CSc3nc4c(c(=O)n3-c3ccccc3)SCC4)sc2c1`, the Potency entry was “inactive”.

(Values after PubChem BioAssay (NCATS).)
